Here are results for 5 compounds from PubChem BioAssay.

Inconclusive results are not listed. The source made the active and inactive calls.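 The calls were made as follows, unless noted: active = response below a set limit, under 55% cells CD8-positive and vesicle-bound, and CD8 cells' 90th-percentile brightness under 279; inactive = the rest.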 Peptide text beside a SMILES is read from it.

Experiment [1] is described as follows: rapamycin-like changes in RPL19A-GFP expression – cell-based, S. cerevisiae, multiplex flow cytometry, primary screen (AID 1862; in the data active = percent of DMSO control GFP below about 86%;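 also: lower values mimic rapamycin by blocking the RPL19A rise seen in DMSO cells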). The following applies: S. cerevisiae RPL19A-GFP strain, flow cytometry fluorescence, 3 h; at 10 µM; stronger effect = lower value. On the technique in general: A flow cytometer gives signals particle by particle.
Experiment [2] in a line: TOR pathway GLN3 branch reporter MEP2-GFP changes – S. cerevisiae, multiplex flow cytometry, primary screen (AID 1867;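 active = GFP response, as percent of the DMSO control, above the screen-wide mean plus 3 SD, about 139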;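 also: median GFP channel fluorescence of barcode-gated MEP2-GFP cells measured by flow cytometry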). As to conditions: S. cerevisiae MEP2-GFP strain, 3 h, at 10 µM, stronger effect = higher value, 100% means same as DMSO wells.
Experiment [3] in a line: TOR pathway RTG branch CIT2 reporter changes – S. cerevisiae, GFP fusion, multiplex flow cytometry, primary screen (AID 1870;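 active = percent response above a set limit, the screen-wide mean plus 3 SD, cut at about 130% in these data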;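 also: barcoded CIT2-GFP strain pooled with four other GFP strains with rapamycin as positive control; median GFP fluorescence per well over plate mean of DMSO wells so 100% = DMSO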). The following applies: S. cerevisiae CIT2-GFP expression, 3 h, at 10 µM, stronger effect = higher value.
The nature of experiment [4]: TOR pathway LAP4-GFP level changes – S. cerevisiae, multiplex flow cytometry, primary screen (AID 1873;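 active = GFP signal, as percent of the solvent control, above the screen mean plus 3 SD, about 149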). As to conditions: S. cerevisiae LAP4-GFP expression, 3 h, at 10 µM, stronger effect = higher value.
Experiment [5] can be described thus: yeast AGP1-GFP level changes, GLN3 branch – cell-based, multiplex flow cytometry, S. cerevisiae, primary screen (AID 1887;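 active = GFP signal above the screen-wide mean plus 3 SD, that is over about 124.5% of the solvent control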;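 also: AGP1-GFP fusion strain of S. cerevisiae within a five-strain barcoded multiplex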). As to conditions: 3 h, at 10 µM, stronger effect = higher value.
Experiment [6] is described as follows: reduced mouse 2C T cell binding to pMHC/ICAM-1 vesicles – MLPCN validation set, flow cytometry, LFA-1/ICAM-1 modulator project, pilot screen (AID 2523).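 As to vesicle binding response: mean PE anti-B7-1 fluorescence of CD8+ cells relative to row control; 100% = QL9-loaded vesicles with DMSO vehicle in the same plate row.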 As to conditions: 2C mouse CD8+ T cells, at 7 µM, stronger effect = lower value; double positive events: measured here: CD8+/vesicle+ event percentage.
The target in experiment [7] is Integrin beta-1 (Homo sapiens) + Integrin alpha-4 (Homo sapiens) (UniProt P13612+P05556). Briefly: alpha4beta1 integrin LIBS antibody binding reduction – U937 cells, HUTS-21 mAb, flow cytometry, validation set, VLA-4 allosteric modulator project, pilot screen (AID 2674;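 active = inhibition above 50%, about 3 SD of the validation set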;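 also: antibody binding induced by the VLA-4 ligand LDV present at three times its Kd; 0% = LDV ligand with antibody and no compound and 100% = antibody without LDV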). As to conditions: HUTS-21 LIBS mAb binding, at 6.7 µM, stronger effect = higher value, binding induced by LDV ligand.
Sequence of Integrin beta-1 (Homo sapiens) + Integrin alpha-4 (Homo sapiens) (P05556 whole entry, looked up): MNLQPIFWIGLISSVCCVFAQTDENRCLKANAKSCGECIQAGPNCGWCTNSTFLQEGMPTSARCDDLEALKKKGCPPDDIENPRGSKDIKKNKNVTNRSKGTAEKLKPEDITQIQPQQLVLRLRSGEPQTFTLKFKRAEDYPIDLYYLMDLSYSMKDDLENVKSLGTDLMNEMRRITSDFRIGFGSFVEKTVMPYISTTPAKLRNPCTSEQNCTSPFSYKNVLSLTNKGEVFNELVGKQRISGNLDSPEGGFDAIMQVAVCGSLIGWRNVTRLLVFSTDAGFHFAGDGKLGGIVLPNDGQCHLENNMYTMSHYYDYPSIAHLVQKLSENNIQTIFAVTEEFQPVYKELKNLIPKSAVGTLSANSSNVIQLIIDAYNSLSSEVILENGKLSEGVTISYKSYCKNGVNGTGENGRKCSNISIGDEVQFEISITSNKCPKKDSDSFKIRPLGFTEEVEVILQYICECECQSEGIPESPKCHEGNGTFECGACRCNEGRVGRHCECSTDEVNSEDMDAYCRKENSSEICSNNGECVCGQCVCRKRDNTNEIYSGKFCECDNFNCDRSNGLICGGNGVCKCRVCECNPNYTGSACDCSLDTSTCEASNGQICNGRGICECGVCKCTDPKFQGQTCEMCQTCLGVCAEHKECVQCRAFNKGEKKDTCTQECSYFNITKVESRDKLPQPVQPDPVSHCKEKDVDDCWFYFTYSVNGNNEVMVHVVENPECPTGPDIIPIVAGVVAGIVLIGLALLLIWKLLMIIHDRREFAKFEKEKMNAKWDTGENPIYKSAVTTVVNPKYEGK
Sequence of Integrin beta-1 (Homo sapiens) + Integrin alpha-4 (Homo sapiens) (P13612 whole entry, looked up): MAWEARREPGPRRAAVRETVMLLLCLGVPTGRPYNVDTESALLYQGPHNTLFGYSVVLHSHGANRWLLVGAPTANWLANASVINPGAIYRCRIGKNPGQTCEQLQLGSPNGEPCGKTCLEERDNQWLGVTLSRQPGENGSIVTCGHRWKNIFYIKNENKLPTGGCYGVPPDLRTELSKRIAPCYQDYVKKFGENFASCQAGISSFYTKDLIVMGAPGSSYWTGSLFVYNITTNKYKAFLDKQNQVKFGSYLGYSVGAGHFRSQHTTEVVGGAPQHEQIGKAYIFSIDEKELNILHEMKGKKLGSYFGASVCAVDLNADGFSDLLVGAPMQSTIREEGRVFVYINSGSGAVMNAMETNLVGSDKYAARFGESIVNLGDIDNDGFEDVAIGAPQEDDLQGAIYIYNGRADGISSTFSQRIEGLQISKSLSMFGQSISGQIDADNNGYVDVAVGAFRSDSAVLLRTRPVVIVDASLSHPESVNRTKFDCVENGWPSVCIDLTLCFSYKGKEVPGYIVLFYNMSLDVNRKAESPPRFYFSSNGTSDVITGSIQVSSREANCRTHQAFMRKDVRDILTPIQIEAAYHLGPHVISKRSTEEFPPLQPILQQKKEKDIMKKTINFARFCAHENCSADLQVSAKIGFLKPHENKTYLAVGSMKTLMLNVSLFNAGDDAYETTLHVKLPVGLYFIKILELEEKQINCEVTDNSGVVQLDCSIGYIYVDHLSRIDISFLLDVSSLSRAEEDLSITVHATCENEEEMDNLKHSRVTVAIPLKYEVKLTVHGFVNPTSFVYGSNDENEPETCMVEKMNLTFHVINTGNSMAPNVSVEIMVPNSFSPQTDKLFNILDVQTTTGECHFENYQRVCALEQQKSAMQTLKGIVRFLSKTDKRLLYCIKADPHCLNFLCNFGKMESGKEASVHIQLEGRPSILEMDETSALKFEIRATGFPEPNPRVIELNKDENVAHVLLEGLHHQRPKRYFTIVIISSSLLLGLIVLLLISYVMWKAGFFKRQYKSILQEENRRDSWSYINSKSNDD

Experiment [8] is described as follows: calorie-restriction mimetic ROS inhibitors, yeast – validation compound set, pilot screen (AID 2706;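 active = superoxide response below 65% of plate, a cut near 3 SD across the whole screen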;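 also: yeast exposed to compound for one week at 30 degrees C before staining; 100% = mean of all compound wells on the same plate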). The following applies: S. cerevisiae aging, superoxide DHE fluorescence; at 10 µM; stronger effect = lower value.
The target of experiment [9] is Beta-adrenergic receptor kinase 1 (Homo sapiens) (UniProt P25098). As to the kind of experiment: GRK2 binders displacing RNA aptamer, biochemical, validation, human GRK2, bead flow cytometry (AID 488806;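 active = aptamer binding inhibition above 30%, about 3 SD of noise from non-fluorescent compounds; inactive = inhibition at or below 30%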). As to conditions: bead-bound GRK2, FAM-aptamer displacement, at 10 µM, stronger effect = higher value.
Sequence of Beta-adrenergic receptor kinase 1 (Homo sapiens) (P25098 whole entry, looked up): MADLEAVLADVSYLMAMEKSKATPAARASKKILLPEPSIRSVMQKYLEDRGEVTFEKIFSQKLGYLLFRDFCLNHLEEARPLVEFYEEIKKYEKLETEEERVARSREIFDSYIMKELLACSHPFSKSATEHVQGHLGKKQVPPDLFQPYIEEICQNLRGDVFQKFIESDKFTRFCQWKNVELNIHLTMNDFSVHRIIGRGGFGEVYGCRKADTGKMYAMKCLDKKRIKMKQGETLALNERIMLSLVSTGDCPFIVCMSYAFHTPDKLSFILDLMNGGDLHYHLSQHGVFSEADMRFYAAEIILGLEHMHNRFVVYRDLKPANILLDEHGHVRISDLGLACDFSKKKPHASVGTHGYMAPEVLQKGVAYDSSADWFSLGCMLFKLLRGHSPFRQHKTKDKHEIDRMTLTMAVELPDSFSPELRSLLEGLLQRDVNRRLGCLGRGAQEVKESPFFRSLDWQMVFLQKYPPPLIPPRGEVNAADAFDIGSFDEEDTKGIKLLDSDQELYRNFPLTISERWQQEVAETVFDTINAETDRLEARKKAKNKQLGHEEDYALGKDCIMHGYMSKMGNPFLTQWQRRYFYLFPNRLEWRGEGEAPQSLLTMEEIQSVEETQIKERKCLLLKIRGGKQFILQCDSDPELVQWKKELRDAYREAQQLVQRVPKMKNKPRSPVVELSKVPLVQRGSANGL
For experiment [10], the target named is Beta-2 adrenergic receptor (Homo sapiens) (UniProt P07550). As to the kind of experiment: agonist-induced loss of surface beta2AR – cell-based, FAP fluorogen, flow cytometry, validation set, pilot screen (AID 504459;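 active = percent response above 42, roughly 3 SD of non-fluorescent test compounds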;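 also: agonist-driven loss of surface beta2AR via internalization measured by FAP dye flow cytometry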). The following applies: Am2.2-beta2AR cells, at 10 µM, stronger effect = higher value.
Sequence of Beta-2 adrenergic receptor (Homo sapiens) (P07550 whole entry, looked up): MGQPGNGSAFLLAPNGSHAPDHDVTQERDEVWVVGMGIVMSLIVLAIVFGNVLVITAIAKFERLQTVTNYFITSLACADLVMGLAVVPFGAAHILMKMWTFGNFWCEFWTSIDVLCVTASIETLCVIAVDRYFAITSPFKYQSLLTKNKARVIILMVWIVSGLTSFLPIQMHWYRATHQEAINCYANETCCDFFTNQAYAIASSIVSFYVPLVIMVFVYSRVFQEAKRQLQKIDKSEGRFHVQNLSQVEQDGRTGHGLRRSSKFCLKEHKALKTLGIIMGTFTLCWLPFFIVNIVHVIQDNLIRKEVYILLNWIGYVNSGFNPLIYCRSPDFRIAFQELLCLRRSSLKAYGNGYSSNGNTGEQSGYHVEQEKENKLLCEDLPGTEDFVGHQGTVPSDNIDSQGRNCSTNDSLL
The target in experiment [11] is AP-2 complex subunit beta (Homo sapiens) (UniProt P63010). As to the kind of experiment: beta-arrestin/AP2 interaction blockers – biochemical, validation set, GST-AP2 beads, flow cytometry, pilot screen (AID 504541;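 active = inhibition above 54%, about 3 SD of non-fluorescent compounds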;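 also: AP2 carries R879A mutation and is captured from E. coli lysate; bead-bound FITC arrestin peptide fluorescence measuring arrestin peptide binding to AP2; 0% = DMSO wells and 100% = excess unlabeled arrestin peptide control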). As to conditions: FITC arrestin peptide, at 10 µM, stronger effect = higher value, AP2 beta2 appendage fragment, R879A mutant.
Sequence of AP-2 complex subunit beta (Homo sapiens) (P63010 whole entry, looked up, the tested form may be a part, one chain of several): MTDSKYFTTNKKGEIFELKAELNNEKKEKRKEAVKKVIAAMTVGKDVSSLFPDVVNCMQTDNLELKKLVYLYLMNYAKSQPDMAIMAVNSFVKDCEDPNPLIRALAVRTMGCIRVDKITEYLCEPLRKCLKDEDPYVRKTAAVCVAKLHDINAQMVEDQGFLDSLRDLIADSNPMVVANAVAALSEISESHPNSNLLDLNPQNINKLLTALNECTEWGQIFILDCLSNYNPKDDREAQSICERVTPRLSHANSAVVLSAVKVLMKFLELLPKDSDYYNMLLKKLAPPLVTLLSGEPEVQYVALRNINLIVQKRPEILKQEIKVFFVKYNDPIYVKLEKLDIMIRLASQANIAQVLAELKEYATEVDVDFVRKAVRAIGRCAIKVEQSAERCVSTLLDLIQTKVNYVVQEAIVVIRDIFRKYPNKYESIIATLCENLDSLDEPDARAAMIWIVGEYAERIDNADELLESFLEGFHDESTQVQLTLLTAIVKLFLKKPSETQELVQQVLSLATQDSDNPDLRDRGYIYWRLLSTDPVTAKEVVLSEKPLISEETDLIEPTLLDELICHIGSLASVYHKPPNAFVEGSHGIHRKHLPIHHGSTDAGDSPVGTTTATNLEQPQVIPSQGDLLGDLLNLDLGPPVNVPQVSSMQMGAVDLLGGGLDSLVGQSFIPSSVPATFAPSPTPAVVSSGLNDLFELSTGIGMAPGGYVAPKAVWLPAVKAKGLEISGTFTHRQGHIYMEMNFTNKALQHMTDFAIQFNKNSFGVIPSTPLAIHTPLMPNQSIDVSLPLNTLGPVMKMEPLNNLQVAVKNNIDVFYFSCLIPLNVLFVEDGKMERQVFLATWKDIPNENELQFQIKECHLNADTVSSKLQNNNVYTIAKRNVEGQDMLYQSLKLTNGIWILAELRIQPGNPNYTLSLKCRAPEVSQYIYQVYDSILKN
A short description of experiment [12]: cytosolic pH regulators acting via V-ATPase – S. cerevisiae, pHLuorin, HTS validation (AID 504600; in the data active = response above about 15%;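 also: plate controls were DMSO for no effect and reference compound for full effect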). The following applies: V-ATPase proton transport, at 10 µM, stronger effect = higher value.
In experiment [13] the test system is anti-desmoglein-3 scFv antibody binding to human DSG3. Briefly: blockers of pathogenic pemphigus antibody–desmoglein-3 binding – biochemical, validation compound set, bead-based, flow cytometry, pilot screen (AID 588368;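 active = binding below the plate cutoff, the plate median minus 3 SD, with a reading above zero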;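 also: signal is the median channel fluorescence of bead-bound GFP antibody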). The following applies: Protein G beads, DSG3-Fc, scFv-GFP binding, at 10 µM, stronger effect = lower value.
Experiment [14] can be described thus: Nile Red efflux blockade in pump-expressing yeast – validation compound set, multiplex, phenotypic, pilot screen (AID 588506;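 active = efflux inhibition above 0.42, the validation set average plus 4 SD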;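 also: Nile Red retained in cells so higher fluorescence means more efflux inhibition; 0 = negative control wells and 1 = enniatin B 25 µM full block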). As to conditions: S. cerevisiae pump-expressing triplex, Nile Red efflux flow cytometry; at 10 µM; stronger effect = higher value; the pumps come from Candida albicans.
Experiment [15] has as its target ATP-binding cassette sub-family B member 6 (Homo sapiens) (UniProt Q9NP58). Briefly: blockers of ABCB6-driven porphyrin uptake – K562-ABCB6 cells, flow cytometry, validation set, pilot screen (AID 588550;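 active = inhibition above the screen-wide mean plus 3 SD, about 51%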;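 also: 0% = DMSO wells and 100% = benzethonium chloride 70 µM positive control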). The following applies: K562-ABCB6 porphyrin accumulation, 1 h, at 10 µM, stronger effect = higher value.
Experiment [16] is described as follows: AML differentiation inducers, ER-HoxA9 marrow cells – cell-based, GFP/MAC1 double positive, flow cytometry, validation set, primary screen (AID 588685;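 active = differentiation response of at least 50%, scaled between solvent and reference control, from cells with both markers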;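 also: compound exposure lasts four days before antibody staining and flow analysis; 0% = DMSO wells and 100% = 5 µM fulvestrant positive control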). As to conditions: stronger effect = higher value, normalized: vehicle 0, fulvestrant 100.

Sequence of ATP-binding cassette sub-family B member 6 (Homo sapiens) (Q9NP58 whole entry, looked up): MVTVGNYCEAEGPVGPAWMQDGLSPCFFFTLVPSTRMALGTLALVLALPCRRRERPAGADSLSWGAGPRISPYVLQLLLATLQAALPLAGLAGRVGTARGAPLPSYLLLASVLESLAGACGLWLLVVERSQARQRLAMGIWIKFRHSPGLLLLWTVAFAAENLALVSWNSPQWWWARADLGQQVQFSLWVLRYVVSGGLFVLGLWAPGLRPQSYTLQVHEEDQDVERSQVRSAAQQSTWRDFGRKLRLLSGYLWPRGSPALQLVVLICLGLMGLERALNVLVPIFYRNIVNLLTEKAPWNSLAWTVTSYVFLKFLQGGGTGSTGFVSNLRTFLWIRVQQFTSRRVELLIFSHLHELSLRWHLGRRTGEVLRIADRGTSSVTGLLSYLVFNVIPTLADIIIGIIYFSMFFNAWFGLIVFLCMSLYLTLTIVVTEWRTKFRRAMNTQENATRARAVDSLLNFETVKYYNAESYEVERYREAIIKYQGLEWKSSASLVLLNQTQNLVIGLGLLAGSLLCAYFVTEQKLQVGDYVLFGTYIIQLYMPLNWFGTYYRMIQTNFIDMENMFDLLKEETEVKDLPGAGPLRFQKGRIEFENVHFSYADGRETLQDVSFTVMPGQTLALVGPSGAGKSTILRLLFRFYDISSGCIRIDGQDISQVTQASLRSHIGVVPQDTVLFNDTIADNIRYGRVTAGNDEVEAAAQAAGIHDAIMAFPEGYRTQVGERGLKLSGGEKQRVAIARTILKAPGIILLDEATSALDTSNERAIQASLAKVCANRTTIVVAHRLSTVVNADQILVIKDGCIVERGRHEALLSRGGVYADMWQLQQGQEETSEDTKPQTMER

Turning to `C=CCOc1ccc(C(=O)CC)cc1OC`, the percent of DMSO control GFP in [1] was 102% (inactive). Also, the values for the GFP response vs DMSO in [2] and in [4] were 105% (inactive) and 106% (inactive), respectively. In [3], the percent response of DMSO control is 104% (inactive). In addition, in experiment [5], the GFP response, % of DMSO is 98.6% (inactive). Further, the double positive events in [6] turned out to be 60%. The vesicle binding response in experiment [6] was 174% (inactive). Besides, the figures for the inhibition in [7], in experiment [11] and in [15] were 8.29% (inactive), -8.48% (inactive) and -4% (inactive), respectively. In addition, the superoxide response (% of plate) in experiment [8] was 103% (inactive). For the same compound, the aptamer binding inhibition in experiment [9] is 1% (inactive). The response in [10] is 2.91% (inactive); in [12], 9.51% (inactive). Also, the binding (% of control) in experiment [13] is 106% (inactive). In addition, in experiment [14], the efflux inhibition (fraction of control) is 0.03 (inactive). Also, in experiment [16], the differentiation response is -6.03% (inactive).

In the case of `CC(=O)NC(CC(C)C)C(=O)NC(Cc1ccccc1)C(N)=O` (stereo not drawn) (Ac-Leu-Phe-NH2; configuration not given here), the percent of DMSO control GFP in experiment [1] is 101% (inactive). Besides, the GFP response vs DMSO in experiment [2] is 107% (inactive); in [4] it was 111% (inactive). Besides, the percent response of DMSO control in [3] is 98.6% (inactive). In [5], the GFP response, % of DMSO is 103% (inactive). The compound also showed a double positive events in [6] of 60.5%. Further, in [6], the vesicle binding response is 128% (inactive). The inhibition in experiment [7] is 20.4% (inactive); in experiment [11], -15.5% (inactive); in experiment [15], 13% (inactive). Also, the superoxide response (% of plate) in experiment [8] was 91.8% (inactive). Besides, the aptamer binding inhibition in [9] was 2% (inactive). In addition, the results for the response in experiment [10] and in experiment [12] were 4.73% (inactive) and -1.63% (inactive), respectively. Besides, the binding (% of control) in experiment [13] is 103% (inactive). The efflux inhibition (fraction of control) in experiment [14] was -0.13 (inactive). The differentiation response in [16] was -4.57% (inactive).

As to `COCCOC(=O)C1=C(C)NC(C)=C(C(=O)OC(C)C)C1c1cccc([N+](=O)[O-])c1` (stereo not given), the percent of DMSO control GFP in experiment [1] was 102% (inactive). Further, the GFP response vs DMSO was 105% (inactive) in experiment [2] and 94.7% (inactive) in experiment [4]. Further, in experiment [3], the percent response of DMSO control was 111% (inactive). The GFP response, % of DMSO in experiment [5] was 99.4% (inactive). The same compound yielded a double positive events in experiment [6] of 58.9%. The vesicle binding response in experiment [6] was 182% (inactive). The figures for the inhibition in experiment [7], in [11] and in experiment [15] were 4.73% (inactive), -3.69% (inactive) and -4% (inactive), respectively. Also, the superoxide response (% of plate) in [8] is 106% (inactive). Also, the aptamer binding inhibition in experiment [9] was -1% (inactive). In addition, the response in experiment [10] is -6.98% (inactive); in [12], 8.68% (inactive). Further, the binding (% of control) in [13] was 97.4% (inactive). In addition, in experiment [14], the efflux inhibition (fraction of control) was -0.17 (inactive). For the same compound, the differentiation response in experiment [16] is -10.5% (inactive).

Consider `CCCCCC#CCC#CCC#CCC#CCCCC(=O)O`, for which the percent of DMSO control GFP in [1] was 106% (inactive). Also, the GFP response vs DMSO in experiment [2] was 108% (inactive); in [4] it was 106% (inactive). Also, the percent response of DMSO control in experiment [3] was 103% (inactive). Moreover, the GFP response, % of DMSO in [5] was 116% (inactive). The same compound gave a double positive events in experiment [6] of 62.5%. The vesicle binding response in experiment [6] is 208% (inactive). In addition, the results for the inhibition in [7], in [11] and in experiment [15] were -3.67% (inactive), 26.9% (inactive) and 2% (inactive), respectively. Further, the superoxide response (% of plate) in experiment [8] was 123% (inactive). For the same compound, the aptamer binding inhibition in [9] is 62% (active). The response in [10] was -11.7% (inactive); in experiment [12], 4.4% (inactive). Also, in experiment [13], the binding (% of control) is 90.5% (inactive). The efflux inhibition (fraction of control) in [14] is 0.04 (inactive). Further, the differentiation response in experiment [16] was -10.9% (inactive).

Consider `O=C(COc1ccc2c(-c3ccccc3)cc(=O)oc2c1)NCc1cccs1`, for which, in experiment [1], the percent of DMSO control GFP was 97.5% (inactive). Moreover, the GFP response vs DMSO was 96.6% (inactive) in experiment [2] and 102% (inactive) in experiment [4]. In addition, the percent response of DMSO control in experiment [3] was 85.4% (inactive). Besides, the GFP response, % of DMSO in experiment [5] is 102% (inactive). The same compound returned a double positive events in [6] of 64.6%. Further, the vesicle binding response in experiment [6] was 214% (inactive). In addition, the inhibition in [7] is -3.67% (inactive); in [11] it was 26.5% (inactive); in experiment [15], 14% (inactive). For the same compound, the superoxide response (% of plate) in experiment [8] was 92.2% (inactive). Also, in experiment [9], the aptamer binding inhibition is -2% (inactive). Further, the response in [10] was -25.8% (inactive); in [12], -7% (inactive). Further, the binding (% of control) in experiment [13] is 102% (inactive). For the same compound, the efflux inhibition (fraction of control) in experiment [14] was 0.12 (inactive). In addition, the differentiation response in experiment [16] is 6.83% (inactive).

Usually inhibition stands for the relative decrease from the control value, in per cent.
